In ChEMBL document CHEMBL1157539, “Thousands of chemical starting points for antimalarial lead identification” (Nature, 2010):

tested on: Plasmodium falciparum; test: GSK_TCMDC: Inhibition of Plasmodium falciparum 3D7 in whole red blood cells, using parasite LDH activity as an index of growth. Test compounds present at 2uM; type: functional

Row | SMILES | Inhibition [%]
1 | CC1CCCN1Cc1cccc(-c2ccc(C(=O)NCCOc3ccccc3)s2)c1.O=C(O)C(F)(F)F (stereo not given) | 83
2 | COc1cc(CN2CCC(N3CCc4cc(NC(=O)c5cc(C)on5)ccc43)C2)ccc1F (stereo not given) | 91
3 | CCCCCn1c(Sc2ccc(C#N)c([N+](=O)[O-])c2)nnc1-c1cc(OC)cc(OC)c1 | 93
4 | CC(C)COc1ccc(Cl)cc1Cc1ccc(-c2nc3ccc(Br)cc3[nH]2)o1.Cl | 80
5 | C=CCn1c(Sc2ccc(C#N)c([N+](=O)[O-])c2)nnc1-c1ccc(Cl)cc1 | 97

tested on: Plasmodium falciparum; test: GSK_TCMDC: Inhibition of Plasmodium falciparum Dd2 in whole red blood cells, using parasite LDH activity as an index of growth. Test compounds present at 2uM; type: functional

Row | SMILES | Inhibition [%]
6 | O=C(NCCN1Cc2ccccc2C1=O)c1ccc(Oc2ccc(C(=O)NCCN3Cc4ccccc4C3=O)cc2)cc1 | 95
7 | O=C(Cc1cccnc1)Nc1cccc(-c2cccc(-c3nc4cc(C(F)(F)F)ccc4[nH]3)c2)c1 | 38
8 | CCCCCC(NCCCC)c1ccc(OCCOc2ccc(C(CCCCC)NCCCC)cc2)cc1.Cl (stereo not given) | 96
9 | COC(=O)c1cccc(CNCc2ccc(-c3ccc(-c4nc5cccc(C)c5[nH]4)s3)cc2)c1.O=C(O)C(F)(F)F | 64
10 | O=C(NC1CC1)c1cnc(N2CCC(COc3cccc(F)c3)CC2)c(Cl)c1 | 87
11 | Cc1cccc(CNc2nc(C)cc(N[C@@H](Cc3ccccc3)C(=O)NCCOc3ccccc3)n2)c1.O=C(O)C(F)(F)F | 54
12 | COC(=O)c1cc(OC2CCOC2=O)cc2c1OC(C)(C)O2 (stereo not given) | 0
13 | NC1=NC(c2ccccc2)(c2ccccc2)C(=O)N1Cc1ccc(-c2cccnc2)cc1.O=CO | 94
14 | O=C(/C=C/c1ccc(Cl)c(Cl)c1)NCCCCCN1CCN(C(=O)Nc2ccc(C(F)(F)F)cc2)CC1 | 0
15 | CCSc1nnc(C2CCCN(CC(=O)Nc3cc(C(F)(F)F)ccc3Cl)C2)n1CC (stereo not given) | 96
16 | COC(=O)c1ccccc1COc1ccc(CC2(NC(=O)[C@H](Nc3ccc(C#N)c4ccccc34)C(C)(C)C)CCCC2)cc1 | 82
17 | COCCOc1ccc(Nc2nccc(-c3c(-c4cccc(NC(=O)c5c(F)cccc5F)c4)nn4ccccc34)n2)cc1F | 60
18 | CC(=O)N(Cc1nc(-c2cc(Cl)c(Cl)s2)cs1)c1c(C)cccc1C | 95
19 | O=C(NC1CC1)c1ccc(N2CCN(Cc3ccc(Cl)cc3)CC2)nc1.O=C(O)C(F)(F)F | 81
20 | CCCCCCCN1CC[C@@H](CCCc2ccnc3ccc(OCC4CCCNC4)cc23)[C@@H](CC)C1.Cl (stereo not given in full) | 100
21 | CC[C@H](C)CNC(=O)c1cncc(-c2cccc(CN3CCC(N4CCCC4)CC3)c2)c1.O=C(O)C(F)(F)F | 5
22 | CN(C)CCC1CCN(CCS(=O)(=O)c2cccc(Nc3ncc(-c4cccc(F)c4)cn3)c2)CC1 | 12
23 | CCCN(C(=O)c1ccccc1C)c1nnc(-c2ccccc2C)s1 | 65
24 | CCOC(=O)c1cc(=O)c2ccc(OCC#N)cc2o1 | 86
25 | O=[N+]([O-])c1ccc(-c2ccc(C=NNc3nc(Nc4ccccc4)nc(Nc4ccccc4)n3)o2)cc1 | 12

Row | SMILES | Inhibition [%]
26 | COc1cc(F)c2ncc(F)c([C@@H](O)CN3CCC(NCc4cc5c(cn4)OCCO5)CC3)c2c1.Cl | 88
27 | Br.COc1ccc(CCON2C(=N)N=C(N)NC2(C)C)cc1OC | 93
28 | CNC(=O)c1ccccc1Nc1nc(Nc2cccnc2)ncc1C.Cl | 90
29 | O=C(Cn1cc(C(F)(F)F)cc(Cl)c1=O)N1CCN(S(=O)(=O)c2ccc(Cl)cc2)CC1 | 69
30 | Cc1ccc(Nc2ccnc(Nc3ccc(C)c(F)c3)n2)cc1O.Cl | 27
31 | CC(C)(C)N1CCC(N(Cc2ccc(-c3ccc(C(F)(F)F)cc3)cc2)C(=O)Cn2c(CCc3cccc(F)c3F)cc(=O)c3cccnc32)CC1.O=C(O)C(O)C(O)C(=O)O | 63
32 | N#CC1(c2ccccc2)CCN(c2nc(NCCCN3CCCC3=O)nc(N3CCCC4CCCCC43)n2)CC1 (stereo not given) | 92
33 | COc1cccc(CNC[C@@H](O)[C@H](Cc2ccccc2)NC(=O)c2cc3c4c(c2)c(C(C)C)cn4CCS(=O)(=O)N3C)c1.O=CO | 98
34 | Fc1ccc2[nH]c(-c3ccc(-c4ccc(CN5CCCCC5)cc4)s3)nc2c1.O=C(O)C(F)(F)F | 100
35 | CC(=O)Nc1ccc(C(=O)Nc2cccc(-c3cccc(-c4nc5cccc(C)c5[nH]4)c3)c2)cn1 | 100
36 | CC(C)OC(=O)c1cccnc1SCC(=O)Nc1ccc(C(F)(F)F)cc1Cl | 88
37 | Cc1cccc2nc(-c3cccc(-c4ccc(NC(=O)Cc5ccon5)cc4)c3)[nH]c12 | 38
38 | Cc1cc(N[C@@H](CC(C)C)C(=O)Nc2ccccc2)nc(NCC2CCCCC2)n1.O=C(O)C(F)(F)F | 95
39 | CN1CCN(c2ccnc3ccc(NC(=O)Nc4ccc(-c5ccncc5)c5ccccc45)cc23)CC1 | 84
40 | CN(C)CCNC(=O)NC1CN(c2ncnc3cc(-c4ccccc4)sc23)C1.O=C(O)C(F)(F)F | 39
41 | CC1CCCN1Cc1cccc(-c2ccc(C(=O)NCCOc3ccccc3)s2)c1.O=C(O)C(F)(F)F (stereo not given) | 0
42 | COc1cc(CN2CCC(N3CCc4cc(NC(=O)c5cc(C)on5)ccc43)C2)ccc1F (stereo not given) | 96
43 | CCCCCn1c(Sc2ccc(C#N)c([N+](=O)[O-])c2)nnc1-c1cc(OC)cc(OC)c1 | 24
44 | CC(C)COc1ccc(Cl)cc1Cc1ccc(-c2nc3ccc(Br)cc3[nH]2)o1.Cl | 75
45 | C=CCn1c(Sc2ccc(C#N)c([N+](=O)[O-])c2)nnc1-c1ccc(Cl)cc1 | 85
